Format in all cases: functional
Assay [1] concerns the target Solute carrier family 2, facilitated glucose transporter member 1 (Homo sapiens) (UniProt P11166). The experiment in a line: ST_JUDE_LEISH: Cytotoxicity at 2uM final concentration against transgenic Leishmania Mexicana promastigotes LmGLUT1 that are glucose transport deficient and complemented with the human glucose transporter GLUT1. Activity is measured by DNA content using SYBR green in vitro.

Assay [2] deals with Hexose transporter 1 (Plasmodium falciparum) (UniProt O97467). The experiment in a line: ST_JUDE_LEISH: Cytotoxicity at 2uM final concentration against transgenic Leishmania Mexicana promastigotes LmPfHT that are glucose transport deficient and complemented with the Plasmodium falciparum hexose transporter. Activity is measured by DNA content using SYBR green in vitro.
For assay [3], the target named is Glucose transporter (Leishmania mexicana) (UniProt O61059). The experiment in a line: ST_JUDE_LEISH: Cytotoxicity at 2uM final concentration against transgenic Leishmania Mexicana promastigotes LmGT2 that are glucose transport deficient and complemented with the L. Mexicana glucose transporter 2. Activity is measured by DNA content using SYBR green in vitro.

The values below come from ChEMBL document CHEMBL3433997, “St. Jude Leishmania screening dataset” (2016).

A word on the inhibition: it is the change of the read-out against control, counted positive when it falls.

Chain of Solute carrier family 2, facilitated glucose transporter member 1 (Homo sapiens) (P11166 whole entry): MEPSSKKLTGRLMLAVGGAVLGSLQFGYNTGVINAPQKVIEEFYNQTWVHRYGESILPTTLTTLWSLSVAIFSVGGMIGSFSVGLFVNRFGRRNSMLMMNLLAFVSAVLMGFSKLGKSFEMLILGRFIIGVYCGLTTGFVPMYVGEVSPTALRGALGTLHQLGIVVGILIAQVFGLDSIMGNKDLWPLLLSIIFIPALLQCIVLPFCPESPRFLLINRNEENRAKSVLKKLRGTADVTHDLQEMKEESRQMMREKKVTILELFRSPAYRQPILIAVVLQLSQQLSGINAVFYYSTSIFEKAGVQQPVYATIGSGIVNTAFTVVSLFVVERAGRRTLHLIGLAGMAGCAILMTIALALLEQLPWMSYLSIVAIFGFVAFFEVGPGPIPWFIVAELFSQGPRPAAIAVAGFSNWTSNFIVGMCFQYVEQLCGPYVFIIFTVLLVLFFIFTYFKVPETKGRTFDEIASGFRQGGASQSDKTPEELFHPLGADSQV

For the molecule `O=C(NC1CCC(N2CCCC(OCc3ccccc3)C2)CC1)c1cc2ccccc2[nH]1` (configuration not stated), the inhibition was 0.93% in assay [1], 3.87% in assay [2] and -1.89% in assay [3].
Turning to `CNc1ccc(CNCc2cccc(-c3ccc(-c4nc5cc(C(F)(F)F)ccc5[nH]4)cc3)c2)cc1`, the inhibition is -1.26% in assay [1], 1.48% in assay [2] and 1.39% in assay [3].
The matching figures for `CN(CCCc1c[nH]c2ccccc12)CC1CCN(C(=O)/C=C/c2ccc(Cl)c(Cl)c2)CC1`: -3.42%, -1.25% and -1.38%.
The matching figures for `Cc1cnc(C(=O)Nc2ccc(-c3cccc(-c4nc5ccccc5[nH]4)c3)cc2)cn1`: 2.19%, 1.94% and -0.57%.
